Measurements reported in PubChem BioAssay AID686978 (National Center for Advancing Translational Sciences (NCATS), 2013).
Hit rate of the full screen: of about 420,000 compounds, about 64,000 (15%) were called active. Roughly 27% stayed inconclusive and do not appear here. Not all results are given here. Unmarked numbers belong to inactive results. The call rests on the fitted dose curve; in most records, active means well fitted inhibition curve with a large enough effect; inconclusive means small, poorly fitted or top-dose-only effect; inactive means flat fitted curve, though single readings scatter.
On the % scale 0 is the no-effect control and ±100 the full control effect; potency means the concentration at half of the fitted maximal effect.

Assay: qHTS for Inhibitors of human tyrosyl-DNA phosphodiesterase 1 (TDP1): qHTS in cells in absence of CPT; further: nearly all actives have a fitted effect of over 55% in size
Settings: DT40 Tdp1-/- hTDP1 cells, no CPT, ATP luminescence, 48 h; activity change, negative = growth inhibition: at 46.2 µM (top of the series)
Procedure, shortened: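 Chicken DT40 Tdp1-/- cells stably complemented with human TDP1 were seeded at 400 cells/well with DMSO in place of 20 nM camptothecin. After compound pinning, cells grew at least 48 hr at 37 °C; viability read by CellTiter-Glo luminescence.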
For O=C(Nc1ccon1)c1nc[nH]c1C(=O)NCc1ccccc1, the “activity change, negative = growth inhibition” value was -23.3%.
In the case of COc1cccc(-n2c(=S)sc3c(=O)n(-c4ccccc4C)c(SCC(=O)O)nc32)c1, the “activity change, negative = growth inhibition” value was 18.7%.
For CCc1nnc(NC(=O)c2ccco2)s1, the “activity change, negative = growth inhibition” value was 5.95%.
For CC(C)[C@H](NC(=O)Nc1ccc(S(N)(=O)=O)cc1)C(=O)O, the “activity change, negative = growth inhibition” value was -3.42%.
For CC(=O)c1cccc(-n2nnnc2SCC(=O)NNC(=O)C2CCCCC2)c1, the “activity change, negative = growth inhibition” value was 5.14%.
For CN1C2CCC1CC(NC(=O)c1ccc([N+](=O)[O-])cc1)C2 (stereo unspecified), the “activity change, negative = growth inhibition” value was -21.8%.
In the case of COc1ccc2oc(=O)cc(CN3CCOCC3)c2c1, the “activity change, negative = growth inhibition” value was 11.8%.
With COc1cccc2c1C(=O)c1c(O)c3c(c(O)c1C2=O)CC(O)(C(C)=NNC(=O)c1ccc(Cl)c(Cl)c1)CC3OC1CC(N)C(O)C(C)O1 (stereo unspecified) the Potency was 0.164 µM (active).
With O=C(Nc1cc(S(=O)(=O)Nc2ccc(Cl)cc2)ccc1O)c1ccc(F)cc1F the Potency was 13 µM (active).
For COc1ccc(Br)cc1/C=N/n1c(C)nnc1C, the “activity change, negative = growth inhibition” value was 5.28%.
For COC1=NC2=NCCN2C(OC)=N1, the “activity change, negative = growth inhibition” value was -14%.
With COc1ccc(C(=O)CSc2nc(C)cc(C)n2)cc1[N+](=O)[O-] the “activity change, negative = growth inhibition” value was -27.1%.
In the case of Cn1c(SCC(=O)c2cccs2)nnc1-c1ccco1, the “activity change, negative = growth inhibition” value was 0.382%.
For CC(=O)N1CCN(CC(=O)Nc2ccc(C)c(F)c2)CC1, the “activity change, negative = growth inhibition” value was 26%.
In the case of CCOc1ccc(NC(=O)C/C(C)=N/NC(=O)Cc2cccs2)cc1, the “activity change, negative = growth inhibition” value was -1.31%.
In the case of Cc1ccc(N(C(=O)c2ccc(CN3CCOCC3)o2)C(C(=O)NCCC(C)C)c2cccs2)c(C)c1 (stereo unspecified), the “activity change, negative = growth inhibition” value was 4.05%.
With COC(=O)c1sc(SC)c(S(=O)(=O)C(C)C)c1N/N=C(\C#N)S(=O)(=O)c1ccccn1 the “activity change, negative = growth inhibition” value was -16.8%.
In the case of COCc1c(C(=O)N/N=C(\C)c2ccncc2)nnn1-c1nonc1N, the “activity change, negative = growth inhibition” value was 4.24%.
With Cc1cccc(NC(=S)Nc2ccc(Br)cc2)c1 the Potency was 16.4 µM (active).
In the case of CC(C)(C)CC(=O)Nc1nc(C(N)Cc2ccc(C(F)(F)F)cc2)cs1 (stereo unspecified), the Potency was 16.4 µM (active).
In the case of O=C(O)CC(c1ccccc1F)N1Cc2ccccc2C1=O (stereo unspecified), the “activity change, negative = growth inhibition” value was 2.01%.
For CC(C)c1nc(-c2ccccn2)no1, the “activity change, negative = growth inhibition” value was -11.4%.
With O=C(CCCCCn1c(=O)[nH]c2ccccc2c1=O)NCCc1c[nH]c2ccccc12 the “activity change, negative = growth inhibition” value was -21%.
With COc1cc(OC)c2c(-c3cccc(-c4cccc(N)c4)c3)cc(=O)oc2c1 the Potency was 4.61 µM (active).
In the case of CCc1ccc(C(=O)N2CCN(S(=O)(=O)c3sc(C(=O)O)c(C)c3C(=O)O)CC2)cc1, the “activity change, negative = growth inhibition” value was 28%.
With O=C(NCc1ccccc1)C1c2ccccc2OCC(=O)N1CCCN1CCOCC1 (stereo unspecified) the “activity change, negative = growth inhibition” value was -1.27%.
For COC(=O)c1ccccc1NC(=O)c1cc(-c2ccccc2O)no1, the “activity change, negative = growth inhibition” value was -23.2%.
With CSc1nc2ccc(S(=O)(=O)N3CCc4ccccc43)cc2s1 the Potency was 23.1 µM (active).
In the case of COc1ccc(CC(NC(C)=O)C(=O)NC2CCN(C(=O)c3ccc(OC)c(OC)c3)CC2)cc1OC (stereo unspecified), the “activity change, negative = growth inhibition” value was -4.86%.
For Cc1cc2nc(C(F)(F)F)cc(-c3cccs3)n2n1, the “activity change, negative = growth inhibition” value was 8.66%.
For CCSc1nnc(SCC(=O)NNC(=O)c2ccccc2F)s1, the “activity change, negative = growth inhibition” value was -3.12%.
